# 12-hLO inh: 12-hLO (ALOX12) enzyme inhibition; P18054; purified 12-hLO, xylenol orange hydroperoxide absorbance; Potency, µM (series often up to 57.1 µM), inactives show at the top dose activity change, negative = inhibition, most hits filed as inhibitors; actives 0.12% (n = 150,000); note: potency is the fitted concentration of half-maximal effect; nearly all actives have a fitted effect of over 55% in size
#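 Hydroperoxide output read as Fe(III)-xylenol orange absorbance, 573-to-405 nm ratio, after 30 min reaction with 40 uM arachidonic acid. Enzyme: 150 nM purified human 12hLO, 15 min compound preincubation; 25 mM Hepes pH 7.0, room temperature.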
# HPGD block: HPGD (human) dehydrogenase inhibition; P15428; Potency, µM, for the others: at the top dose activity change, negative = inhibition, usual class: inhibitors; purified HPGD, NADH fluorescence kinetic, PGE2 substrate; actives 4.3% (n = 150,000); active = well fitted inhibition curve with a large enough effect, not every such curve was filed as active; inconclusive = small, poorly fitted or top-dose-only effect, or another doubt; inactive = no such curve, though single readings can be large or run the other way; note: potency is the fitted concentration of half-maximal effect
# Target sequence (P15428 whole entry, looked up): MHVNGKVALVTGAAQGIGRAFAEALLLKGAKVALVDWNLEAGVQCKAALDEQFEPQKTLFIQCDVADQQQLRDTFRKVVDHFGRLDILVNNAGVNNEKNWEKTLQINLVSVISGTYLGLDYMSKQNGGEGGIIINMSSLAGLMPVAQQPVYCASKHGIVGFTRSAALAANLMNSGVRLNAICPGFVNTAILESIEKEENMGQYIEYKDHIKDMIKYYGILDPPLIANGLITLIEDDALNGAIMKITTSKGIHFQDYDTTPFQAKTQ
#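 20 nM HPGD preincubated 15 min at room temperature with compound in 50 mM Tris-HCl pH 8, 0.01% Tween 20. Started with 1 mM NAD+ and 30 uM prostaglandin E2; NADH fluorescence (360/450 nm) read 5 times over 30-s intervals, last minus first.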
# PNC assembly inh: blocks assembly of the perinucleolar compartment; activity change (PNC), negative = inhibition, % at 10 µM; PC3M PTB-GFP, PNC prevalence imaging, 16 h; hits give low values; AID 2417; actives 3.1% (n = 140,000);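 active = readout at or below -70, meaning at least 70% loss of cells showing the perinucleolar compartment, a nuclear body marking cancer cells; inconclusive = readout between -30 and a set limit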;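 note: plate controls were DMSO wells for no effect and camptothecin positive control wells for full effect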
#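 Read-out is percentage of cells bearing a perinucleolar compartment, from automated 20x imaging of fixed, Hoechst-stained PC3M PTB-GFP cells. Cells were seeded 4 h, then exposed 16 h to compound (23 nl of library stock) in duplicate plates.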
# GLA spleen mod: inhibitors or activators of human alpha-galactosidase in spleen homogenate | P06280 | human spleen homogenate, 4MU-alpha-Gal fluorescence, 40 min | Potency, µM (highest dose often 80 µM), for inactives: at the highest dose activity change, negative = inhibition, hits mostly inhibitors | actives 0.008% (n = 240,000);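 note: potency is the fitted concentration of half-maximal effect; 0% = enzyme with vehicle and -100% = no enzyme basal signal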
# Target sequence (P06280 32-429 limits assumed): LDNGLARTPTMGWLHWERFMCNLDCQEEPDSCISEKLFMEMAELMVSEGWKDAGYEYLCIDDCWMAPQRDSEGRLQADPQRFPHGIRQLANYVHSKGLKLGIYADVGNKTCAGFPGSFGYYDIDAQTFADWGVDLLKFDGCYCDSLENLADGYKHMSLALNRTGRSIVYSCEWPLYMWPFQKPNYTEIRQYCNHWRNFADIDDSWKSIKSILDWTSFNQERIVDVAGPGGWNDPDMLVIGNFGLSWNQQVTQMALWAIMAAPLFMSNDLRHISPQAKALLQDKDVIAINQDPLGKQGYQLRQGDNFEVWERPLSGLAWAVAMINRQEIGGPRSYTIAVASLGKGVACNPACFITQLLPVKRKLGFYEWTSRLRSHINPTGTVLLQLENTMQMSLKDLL
#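 qHTS titration in buffer at pH 5.0. Alpha-galactosidase activity in spleen homogenate was measured via 4-methylumbelliferone release from 1 mM fluorogenic substrate after 40 min at 37C and a pH 10 stop. AC50 came from Hill fits of control-normalized data.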
# ALDH1A1 inh: blocks purified human ALDH1A1 activity; P00352; Purified ALDH1A1, NADH fluorescence, propionaldehyde substrate; Potency, µM (series often up to 75.3 µM), for the others: top-dose activity, negative = inhibition, most hits filed as inhibitors; actives 7.3% (n = 220,000); AID 1030; active = well fitted inhibition curve with a large enough effect, not every such curve was filed as active; inconclusive = small, poorly fitted or top-dose-only effect, or another doubt; inactive = no such curve, though single readings can be large or run the other way;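 note: potency is the fitted concentration of half-maximal effect; plate controls were no enzyme wells and a reference inhibitor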
# GLA inh pH 4.5: inhibitors of human alpha-galactosidase A at pH 4.5; P06280; purified enzyme, 4-MU-alpha-Gal fluorescence, pH 4.5; activity change, negative = inhibition, % at 105 µM; 230,000 tested, under 10 active; AID 1467;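 note: 0% = full activity with enzyme and -100% = basal without enzyme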
# * marks the source's active call; other numbers are inactive results; ? = inconclusive; · = not tested or not shown; ! = a repeat was not active; [ ] = another dose, or the depositor's remark. The list is not random: actives were taken first. Their share in the collection is about 10%. Unless noted, calls come from the whole dose curve; as a rule, active = well fitted curve in the direction sought with a large enough effect; inconclusive = small, poorly fitted or top-dose-only effect, or another doubt; inactive = no such curve, though single readings can be large; an effect the other way counts as inactive or inconclusive. Unless noted, % is set by controls: 0 for no effect and ±100 for the full control effect.
SMILES,12-hLO inh,HPGD block,PNC assembly inh,GLA spleen mod,ALDH1A1 inh,GLA inh pH 4.5
CCOc1ccc2nc(NC(=O)CSc3nnnn3C3CCCCC3)sc2c1,-11.6%,-28.0%,28.5,-3.4%,8.91µM*,-12.4
N#Cc1cc(-c2cccc(Cl)c2)c[nH]c1=O,5.2%,-19.1%,-91.7*,-4.7%,-7.3%,-8.4
CCOC(=O)c1cnc(SC)nc1Sc1cc(Cl)ccc1Cl,-4.2%,7.08µM*,27.2,1.6%,?,14.9
CCOc1cc(/C=N/NC(=O)COc2ccc(Cl)cc2)ccc1OS(=O)(=O)c1ccccc1,-10.8%,-27.2%,5.1,3.2%,17.8%,0.3
Cc1cc(C=O)c(C)n1-c1cccc(C(=O)O)c1,·,·,·,0.0%,-3.1%,1.8
Cc1ccc2cc(CN(CCO)Cc3nnnn3Cc3ccc(F)cc3)c(=O)[nH]c2c1,2.3%,-11.9%,?,7.9%,20µM*,-1.5
Cc1nc(=S)c2ccccc2[nH]1,5.0%,-15.0%,-29.1,0.8%,7.08µM*,-2.0
Cn1cc(C=O)c2cc(F)ccc21,·,·,·,10.4%,2.24µM*,-1.0
COc1ccc2nc(C)cc(SCC(=O)N/N=C/c3cccc4ccccc34)c2c1,3.4%,?,-29.5,12.1%,-8.1%,-3.2
CCOC(=O)c1c(NC(=O)CN(C)C2CCN(C)CC2)sc(C(=O)Nc2ccccc2)c1C,·,·,·,4.6%,?,-19.7
Cc1oc(=O)c(NC(=O)c2cccc(Cl)c2)cc1C(=O)c1ccccc1,-21.4%,31.6µM*,39.6,-4.8%,8.91µM*,1.1
Cc1ccnc(NS(=O)(=O)c2ccc(NC(=O)c3ccc(S(=O)(=O)N4CCCC4)cc3)cc2)n1,·,·,·,-9.1%,?,-11.5
CCC=O,-3.1%,-5.0%,·,13.9%,?,·
N#C/C(=N\Nc1ccc(F)cc1)C(=N)N1CCCCCC1,·,·,·,5.8%,?,-1.4
CCOC(=O)c1nn(-c2ccc(F)cc2)c(-c2ccccc2)c1C(=O)c1ccccc1,-3.5%,-23.0%,40.6,-9.8%,11.2µM*,-5.7
COc1cc2c(cc1OC)CN(Cc1nc3ccsc3c(=O)[nH]1)CC2,10.6%,?,-83.4*,2.1%,?,4.4
COc1ccc(COC(=O)N/N=C2/C[C@@H](O)[C@@H](O)[C@@H]3[C@@H]4C(=O)N(c5cccc(Oc6ccccc6)c5)C(=O)[C@H]4CC[C@H]23)cc1,·,·,·,-0.9%[17.5 µM],-6.8%[13.5 µM],·
O=c1[nH]cnc2c1sc(=S)n2-c1ccccc1,6.3%,14.1µM*,?,-3.7%,10µM*,-6.9
C=CCNC(=O)c1ccc(Cl)cc1Cl,2.5%,14.1µM*,59.2,-2.8%,14.8%,2.9
O=C(c1ccccc1Oc1ccccc1)N1CCN(c2ccccc2)CC1,-1.6%,-21.4%,20.1,8.9%,22.4µM*,0.9
CCN(CC)S(=O)(=O)c1ccc(N2CCOCC2)c(NC(=O)Cc2ccccc2F)c1,-3.8%,-5.9%,60.1,-0.9%,?,-3.3
CCN(Cc1ccccc1)C(=O)CSc1ccccc1C(=O)O,·,·,·,3.3%,?,1.0
CC(C)=CCN1CCN(Cc2cc(F)ccc2-n2nc(C)cc2C)CC1CCO (stereo not given),·,·,·,-2.7%,8.1%,6.2
CC1CC1C(=O)Nc1nc(-c2cccs2)c(-c2cccs2)s1 (stereo not given),-4.0%,?,13.7,1.8%,?,6.2
COc1ccc(C(=O)/C=C/c2ccc(N3CCCCC3)c([N+](=O)[O-])c2)cc1,-1.9%,-14.8%,-27.3,-5.4%,4.47µM*,-0.6
SMILES,12-hLO inh,HPGD block,PNC assembly inh,GLA spleen mod,ALDH1A1 inh,GLA inh pH 4.5
CN1CCc2cc(Cl)c(O)cc2[C@H](c2ccccc2)C1,-7.4%,·,·,·,·,·
Cc1ccnc(SCC(=O)c2ccc(Br)cc2)c1C#N,-7.5%,28.2µM*,41.0,-0.3%,?,0.0
CC1C=CCCOC1c1ccccc1 (stereo not given),·,·,·,4.7%[17.5 µM],-1.7%[13.5 µM],·
COC(=O)C(O)(CC(=O)Nc1ccc(OC)cc1)C(F)(F)F (stereo not given),-0.4%,1.6%,?,6.0%,5.6%,3.3
O=c1c(CCc2ccccc2)nc2cnc(N3CCOCC3)nc2n1C1CC1,·,·,·,-10.1%,?,·
O=[N+]([O-])c1ccc(N2CCOCC2)cc1N1CCCCC1,·,·,·,1.3%,5.62µM*,-11.7
Cc1ccc(O)c(N=Cc2cc(Cc3ccccc3)cc([N+](=O)[O-])c2O)c1,·,·,·,-3.3%,14.1µM*,-1.0
O=P(O)(O)C(O)(Cn1ccnc1)P(=O)(O)O,2.6%[0.00818 µM],0.2%,·,-3.9%,-1.2%,-11.0
Cc1cccc(C)c1OCCCCCNCCO,7.9%,-11.9%,13.6,8.2%,20µM*,1.3
O=C(CN1C(=O)/C(=C\c2ccccc2Cl)Oc2ccccc21)NCc1cccnc1,·,·,·,-5.6%,3.98µM*,8.3
O=C(C1CCCO1)N1CCN(c2c3c(nc4cc(-c5ccc(F)cc5)nn24)CCC3)CC1 (stereo not given),-4.5%,?,-22.8,-1.3%,22.4µM*,0.0
CCOCCn1c(SCCCc2ccccc2)nc2c1c(=O)[nH]c(=O)n2C,-0.3%,-3.5%,?,1.6%,-3.3%,0.3
CC(C)CCOc1cccc(OCC(=O)NC2CCS(=O)(=O)C2)c1 (stereo not given),6.6%,-6.9%,-6.2,2.7%,-2.6%,-1.1
C=CCn1c(SCC(=O)c2cccs2)nc2sc(C)cc2c1=O,-5.6%,?,-17.9,16.1%,11.2µM*,0.0
COc1ccc(NC(=O)CCCn2c(=O)c3sccc3n(Cc3ccccc3C)c2=O)cc1,-1.0%,-15.3%,-5.6,-4.7%,3.98µM*,-8.8
Oc1ccc2c(c1)OCC1(O)Cc3cc(O)c(O)cc3C21 (stereo not given),-20.2%,?,·,17.9%,28.2µM*,-4.6
O=[N+]([O-])c1c(NCCCO)cc(Sc2nc3ccccc3s2)c2nonc12,-8.5%,2.82µM*,46.9,-9.9%,15.8µM*,-3.5
Cc1ccc(Sc2ccc(CN3CCCCC3)cc2[N+](=O)[O-])cc1,·,·,·,0.1%,-0.7%,-1.4
Cc1ccccc1OCC(O)Cn1nnc2ccccc21 (stereo not given),-1.3%,-24.5%,-100.0*,-0.2%,-1.8%,3.9
Cc1ccc(S(=O)(=O)NCC(=O)N(CC(=O)NCC2CCCO2)CC2CCCO2)cc1 (stereo not given),·,·,·,8.7%,-5.4%,7.0
Fc1ccccc1NC(=S)Nc1cccc2cnccc12,·,·,·,-6.1%,17.8µM*,5.8
